# Data published in the supplement of paper PMC6411743.
# ± gives the standard deviation of the averaged measurements. Of roughly 6,200 targets only a part is listed; those with the largest changes were picked by preference.
# Columns and labels:
# Experiment in all cases: NP40-soluble protein abundance relative to vehicle (solubility fold change) (ratio); higher = more soluble protein in presence of AMP-PNP
# GALNS = target: T1, GALNS (UniProt P34059)
# T1 sequence (whole entry): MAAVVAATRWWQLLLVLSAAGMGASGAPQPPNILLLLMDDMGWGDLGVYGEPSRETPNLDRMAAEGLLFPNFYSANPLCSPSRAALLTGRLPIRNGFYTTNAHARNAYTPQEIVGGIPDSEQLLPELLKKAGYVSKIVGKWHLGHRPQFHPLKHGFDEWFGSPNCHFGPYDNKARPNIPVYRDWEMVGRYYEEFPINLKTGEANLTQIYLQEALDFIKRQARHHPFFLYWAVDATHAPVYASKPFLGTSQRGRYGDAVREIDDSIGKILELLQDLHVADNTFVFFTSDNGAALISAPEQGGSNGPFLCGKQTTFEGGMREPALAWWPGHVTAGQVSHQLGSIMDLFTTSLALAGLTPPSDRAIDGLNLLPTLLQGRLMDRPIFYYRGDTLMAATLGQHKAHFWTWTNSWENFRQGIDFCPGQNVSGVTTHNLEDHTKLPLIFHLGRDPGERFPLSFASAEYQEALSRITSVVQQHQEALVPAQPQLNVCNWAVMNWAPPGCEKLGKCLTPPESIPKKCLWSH
# Summary of the method: (§1)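 In three independent experiments, Jurkat crude lysate made by Dounce homogenisation was treated for 10 min at room temperature and then 3 min at 37 °C with eight concentrations ranging from 0.1 to 10 mM. It was then solubilised with 0.8% NP40 plus benzonase for 60 min at 4 °C and ultracentrifuged. The supernatant was TMT-labelled for LC-MS/MS, and each value is the fold change against the detergent-processed vehicle for the same replicate, using vsn-normalised intensities.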
# MFN2 = target: T2, MFN2 (UniProt O95140)
# T2 sequence (whole entry): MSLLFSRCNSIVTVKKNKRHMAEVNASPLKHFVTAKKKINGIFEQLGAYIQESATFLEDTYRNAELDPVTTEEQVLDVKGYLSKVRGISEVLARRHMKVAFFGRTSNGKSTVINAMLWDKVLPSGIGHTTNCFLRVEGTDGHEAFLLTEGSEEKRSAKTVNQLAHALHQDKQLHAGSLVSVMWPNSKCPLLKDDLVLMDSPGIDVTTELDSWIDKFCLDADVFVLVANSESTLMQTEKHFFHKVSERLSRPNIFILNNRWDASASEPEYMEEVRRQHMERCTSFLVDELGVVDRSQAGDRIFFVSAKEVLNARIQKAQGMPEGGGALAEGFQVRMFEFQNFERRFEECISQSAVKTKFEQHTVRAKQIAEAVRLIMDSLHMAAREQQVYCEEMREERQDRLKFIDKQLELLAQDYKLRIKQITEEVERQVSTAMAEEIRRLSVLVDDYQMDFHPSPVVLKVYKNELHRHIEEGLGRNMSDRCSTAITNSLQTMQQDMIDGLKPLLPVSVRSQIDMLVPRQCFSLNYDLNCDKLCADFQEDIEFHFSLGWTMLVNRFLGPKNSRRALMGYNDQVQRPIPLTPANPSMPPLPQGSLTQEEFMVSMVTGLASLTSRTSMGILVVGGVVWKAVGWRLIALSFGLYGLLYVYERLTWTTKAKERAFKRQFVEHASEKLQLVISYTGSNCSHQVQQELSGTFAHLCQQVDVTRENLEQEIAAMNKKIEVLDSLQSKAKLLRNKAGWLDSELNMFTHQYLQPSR
# Summary of the method: as §1
# PPM1F = target: T3, PPM1F (UniProt P49593)
# T3 sequence (whole entry): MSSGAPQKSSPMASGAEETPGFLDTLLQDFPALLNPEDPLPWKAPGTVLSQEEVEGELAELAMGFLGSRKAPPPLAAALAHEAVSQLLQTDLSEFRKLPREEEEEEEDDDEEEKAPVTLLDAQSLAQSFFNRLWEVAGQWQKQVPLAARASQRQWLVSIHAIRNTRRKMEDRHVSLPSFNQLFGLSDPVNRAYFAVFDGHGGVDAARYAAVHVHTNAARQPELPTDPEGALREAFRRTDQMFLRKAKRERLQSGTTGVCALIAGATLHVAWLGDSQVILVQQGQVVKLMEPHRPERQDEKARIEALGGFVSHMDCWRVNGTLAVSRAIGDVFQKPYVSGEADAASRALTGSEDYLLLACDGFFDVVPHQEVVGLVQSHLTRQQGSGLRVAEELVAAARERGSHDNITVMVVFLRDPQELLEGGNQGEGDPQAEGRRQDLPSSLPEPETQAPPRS
# Summary of the method: as §1
smiles,measurement,setting,value
Nc1ncnc2c1ncn2[C@@H]1O[C@H](COP(=O)(O)OP(=O)(O)NP(=O)(O)O)[C@@H](O)[C@H]1O [adenylyl imidodiphosphate],NP40-soluble protein abundance,GALNS; concentration: 1mM,0.986 ± 0.018
same,NP40-soluble protein abundance,GALNS; concentration: 2mM,0.972 ± 0.011
same,NP40-soluble protein abundance,GALNS; concentration: 4mM,0.957 ± 0.04
same,NP40-soluble protein abundance,GALNS; concentration: 6mM,0.963 ± 0.019
same,NP40-soluble protein abundance,GALNS; concentration: 8mM,0.933 ± 0.034
same,NP40-soluble protein abundance,GALNS; concentration: 10mM,0.975 ± 0.027
same,NP40-soluble protein abundance,MFN2; concentration: 1mM,1.01 ± 0.064
same,NP40-soluble protein abundance,MFN2; concentration: 2mM,0.956 ± 0.032
same,NP40-soluble protein abundance,MFN2; concentration: 4mM,1.01 ± 0.074
same,NP40-soluble protein abundance,MFN2; concentration: 6mM,0.965 ± 0.037
same,NP40-soluble protein abundance,MFN2; concentration: 8mM,0.986 ± 0.049
same,NP40-soluble protein abundance,MFN2; concentration: 10mM,0.989 ± 0.024
same,NP40-soluble protein abundance,PPM1F; concentration: 1mM,1.028 ± 0.0057
same,NP40-soluble protein abundance,PPM1F; concentration: 2mM,1.019 ± 0.0062
same,NP40-soluble protein abundance,PPM1F; concentration: 4mM,1.03 ± 0.011
same,NP40-soluble protein abundance,PPM1F; concentration: 6mM,1.014 ± 0.0081
same,NP40-soluble protein abundance,PPM1F; concentration: 8mM,1.02 ± 0.013
same,NP40-soluble protein abundance,PPM1F; concentration: 10mM,1.04 ± 0.018
